# Assay results reported in the supplement of paper PMC7366291.
# Counter-ions that a name gives are not always drawn.
# System: Danio rerio Tg(wt1b:EGFP) embryo, pronephros
# Assay: fraction of imaged embryos annotated as normal kidney; higher = less nephrotoxic; extreme values may be limits of the assay
# Details: 25 µM; exposure: 24-48 hpf
# Outline: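 Dechorionated Tg(wt1b:EGFP) zebrafish embryos were incubated with 25 μM compound in 0.5% DMSO, 5 mM HEPES-buffered E3 and 0.003% PTU from 24 to 48 hpf at 28.5°C. Pronephroi were then imaged by widefield fluorescence, and the fraction of embryos per treatment assigned by hand to the normal-kidney category is given.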
row,SMILES,fraction of imaged embryos annotated as normal kidney
1,C[C@]12CC[C@H]3[C@@H](CCC4=CC(=O)CC[C@@H]43)[C@@H]1CC[C@@H]2O [Nandrolone],0.833
2,CC[N+]1(C)CCCC(OC(=O)C(O)(c2ccccc2)c2ccccc2)C1 (stereo unspecified) [Pipenzolate bromide],0.909
3,C[C@]12CC[C@@H]3c4ccc(OC(=O)N(CCCl)CCCl)cc4CC[C@H]3[C@@H]1CC[C@@H]2O [Estramustine],0.333
4,CCCN1C[C@H](CSC)C[C@@H]2c3cccc4[nH]cc(c34)C[C@H]21 [Pergolide mesylate],1
5,NCCCNCCSP(=O)(O)O [Amifostine],0.833
6,CC[C@@H](C(N)=O)N1CCCC1=O [Levetiracetam],0.917
7,C[C@]12CC[C@@H](O)C[C@H]1CC[C@@H]1[C@@H]2CC[C@]2(C)C(=O)CC[C@@H]12 [3-alpha-Hydroxy-5-beta-androstan-17-one],0.75
8,C[C@@H]1C[C@@H]([C@H](O)CC2CC(=O)NC(=O)C2)C(=O)[C@@H](C)C1 [Cycloheximide],0.2
9,CC(=O)NC1CCSC1=O (racemic) [N-Acetyl-DL-homocysteine Thiolactone],0.917
10,CC(C)(C)NCC(O)c1cc(Cl)c(N)c(Cl)c1 (stereo unspecified) [Clenbuterol hydrochloride],0.75
11,"NCC(O)c1ccc(O)cc1 (racemic) [(+,-)-Octopamine hydrochloride]",0.909
12,C=C(C)[C@@H]1[C@H]2OC(=O)[C@@H]1[C@]1(O)C[C@H]3O[C@]34C(=O)O[C@H]2[C@]14C [Picrotoxinin],0.917
13,C[N+]12CCC(CC1)C(OC(=O)C(O)(c1ccccc1)c1ccccc1)C2 (stereo unspecified) [Clidinium bromide],0.917
14,COc1ccc(CN2CCNCC2)c(OC)c1OC [Trimetazidine dihydrochloride],0.917
15,CN(C)C(=O)Oc1cc(OC(=O)N(C)C)cc(C(O)CNC(C)(C)C)c1 (stereo unspecified) [Bambuterol hydrochloride],1
16,CC(C)C[C@H]1C(=O)N2CCC[C@H]2[C@]2(O)O[C@](NC(=O)[C@@H]3C=C4c5cccc6[nH]c(Br)c(c56)C[C@H]4N(C)C3)(C(C)C)C(=O)N12 [Bromocryptine mesylate],0.833

row,SMILES,fraction of imaged embryos annotated as normal kidney
1,C#C[C@]1(O)CC[C@H]2[C@@H]3CCC4=CC(=O)CC[C@]4(C)[C@H]3CC[C@@]21C [Ethisterone],0.909
2,CC(=O)O[C@H]1C[C@H](O[C@H]2[C@@H](O)C[C@H](O[C@H]3[C@@H](O)C[C@H](O[C@H]4CC[C@@]5(C)[C@H](CC[C@@H]6[C@@H]5C[C@@H](O)[C@]5(C)[C@@H](C7=CC(=O)OC7)CC[C@]65O)C4)O[C@@H]3C)O[C@@H]2C)O[C@H](C)[C@H]1O[C@@H]1O[C@H](CO)[C@@H](O)[C@H](O)[C@H]1O [Lanatoside C],0.917
3,CN(C)C(=O)Oc1ccc[n+](C)c1 [Pyridostigmine iodide],0.917
4,O=c1[nH]oc2c1CCNC2 [THIP Hydrochloride],0.917
5,S=C(NC1CCCCC1)N1CCC(c2cnc[nH]2)CC1 [Thioperamide maleate],0.917
6,CC[C@@H](CO)NC(=O)[C@@H]1C=C2c3cccc4[nH]cc(c34)C[C@H]2N(C)C1 [Methylergometrine maleate],0.909
7,C[C@]12Cc3c[nH]nc3C[C@@H]1CC[C@@H]1[C@@H]2CC[C@@]2(C)[C@H]1CC[C@]2(C)O [Stanozolol],0.75
8,COc1ccc(OC)c(C(O)C(C)N)c1 (stereo unspecified) [Methoxamine hydrochloride],0.75
9,CC(NC(C)(C)C)C(=O)c1cccc(Cl)c1 (stereo unspecified) [Bupropion hydrochloride],1
10,C(#CCN1CCCC1)CN1CCCC1 [Tremorine dihydrochloride],0.75
11,NCCc1c[nH]c2ccc(O)cc12 [Serotonin hydrochloride],0.667
12,COc1cccc(C2(O)CCCCC2CN(C)C)c1 (stereo unspecified) [Tramadol hydrochloride],0.833
13,NC(=O)CN1CCCC1=O [Piracetam],0.917
14,COc1cc2c(c(OC)c1OC)-c1ccc(OC)c(=O)cc1[C@@H](NC(C)=O)CC2 [Colchicine],0.667
15,C[C@]12CCC(=O)C=C1C=C[C@@H]1[C@@H]2CC[C@@]2(C)[C@H]1CC[C@@]2(O)CCC(=O)O [Canrenoic acid potassium salt],0.455
